According to the supplement of paper PMC7801607:

Tests used:
[1] = test system: CHO; assay: % viability of CHO cells (MTT); higher = less toxic; settings: 48 h
How it was run: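 For 48 h, attached CHO cells (10^6 cells/well, 200 µL, seeded the night before) were kept in fresh medium carrying compound at 2 or 20 µM. A colorimetric tetrazolium (MTT) assay then gave survival as percent viability versus untreated cells.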

[2] = test system: HepG2-A16-CD81; assay: % inhibition of HepG2 viability (CellTiter-Glo); higher = more toxic; settings: 5 µM;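 note: HepG2-A16-CD81 hepatoma cells plated as in the liver-stage assay but without sporozoites, with DMSO wells as negative and 25 µM puromycin as positive control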
[3] = test system: Plasmodium falciparum NF54 stage IV/V gametocytes; assay: % inhibition of gametocyte viability (PrestoBlue); higher = more inhibition; settings: 48 h
How it was run: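 Stage IV/V NF54 gametocytes at 2% gametocytaemia and 5% haematocrit (100 µL/well) were treated with compound at 1 or 5 µM and incubated for 48 h at 37 °C under stationary, hypoxic conditions. PrestoBlue (10 µL) was then added for 2 h, and fluorescence at 612 nm was read on 70 µL of transferred supernatant. Percent inhibition of gametocyte viability was normalised to vehicle and kill controls within one run.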

[4] = test system: Plasmodium falciparum NF54 asexual blood stage; assay: % inhibition of asexual blood stage proliferation (pLDH); higher = more inhibition; settings: 72 h
How it was run: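 Plasmodium falciparum NF54 ring-stage cultures (1% haematocrit, 2% parasitaemia) were incubated with compound at 2 or 20 µM for 72 h at 37 °C under 4% CO2, 3% O2 and 93% N2. Survival was read at 620 nm with the parasite lactate dehydrogenase assay. Results were reported as percent inhibition of asexual proliferation relative to controls.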

[5] = test system: Plasmodium falciparum NF54 stage IV/V gametocytes; assay: % inhibition of gametocyte viability (ATP bioluminescence); higher = more inhibition; settings: 24 h
How it was run: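 Stage IV/V NF54 gametocytes from density gradients (30,000 per well, 96-well plates) were incubated with compound at 1 or 5 µM for 24 h at 37 °C. A single run supplied percent inhibition of gametocyte viability, based on ATP measured with Promega BacTiter Glo and normalised to control wells.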

[6] = test system: Plasmodium falciparum NF54 stage IV/V gametocytes; assay: % inhibition of gametocyte viability (luciferase reporter); higher = more inhibition; settings: 48 h
How it was run: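 Compound at 1 or 5 µM was added to stage IV/V NF54-Pfs16-GFP-Luc gametocytes (2% gametocytaemia, 2% haematocrit) and incubated stationary and hypoxic at 37 °C for 48 h. A GloMax-Multi+ reader measured luminescence over 10 s integration on 30 µL lysate plus 30 µL Promega luciferin substrate. Percent inhibition values were normalised to controls within a single run.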

Row | SMILES | % viability of CHO cells ([1]; 2 µM) [%] | % viability of CHO cells ([1]; 20 µM) [%] | % inhibition of HepG2 viability [2] [%] | % inhibition of gametocyte viability ([3]; 1 µM) [%] | % inhibition of gametocyte viability ([3]; 5 µM) [%] | % inhibition of asexual blood stage proliferation ([4]; 2 µM) [%] | % inhibition of asexual blood stage proliferation ([4]; 20 µM) [%] | % inhibition of gametocyte viability ([5]; 1 µM) [%] | % inhibition of gametocyte viability ([5]; 5 µM) [%] | % inhibition of gametocyte viability ([6]; 1 µM) [%] | % inhibition of gametocyte viability ([6]; 5 µM) [%]
1 | Nc1nc(O)c2ncn(COCCO)c2n1 | 98.5 | 121 | 1.64 | < 0 | 15.7 | 21.3 | 31.7 | < 0 | < 0 | < 0 | < 0
2 | Cc1nc2ccc(Cl)cc2c(-c2ccccc2)c1CC(=O)O | 121 | 61.2 | 6.38 | < 0 | < 0 | 37.6 | 40.5 | < 0 | < 0 | 7.85 | 13.3
3 | O=C(Nc1ccc(F)cc1)c1nn(-c2ccccc2)c(=O)cc1Cl | 110 | 106 | 2.98 | 30.6 | 81 | 35.1 | 98.7 | 2.79 | 5.32 | 29.4 | 91.6
4 | O=S(=O)(Nc1ccc(-n2cccc2)cc1)c1ccc(Cl)c(Cl)c1 | 95 | 90.4 | -0.822 | < 0 | < 0 | 6.75 | 24 | < 0 | < 0 | < 0 | < 0
5 | CCc1cc(O)c(Oc2ccc(C(N)=O)cc2F)cc1F | 116 | 100 | 3.65 | 18.7 | 17.8 | 54.5 | 62.6 | < 0 | < 0 | < 0 | < 0
6 | CC1CN(c2ncnc3c2c(-c2ccccc2)cn3-c2ccc(F)cc2)CC(C)O1 (stereo not given) | 82.6 | 122 | 6.07 | 17.3 | 1.77 | 75.6 | 95.5 | < 0 | < 0 | < 0 | < 0
7 | N=C(N)c1ccc(COc2ccc(Cl)cc2)cc1 | 103 | 102 | 2.38 | < 0 | 11.4 | 11.1 | 89.9 | 0.321 | 4.27 | < 0 | < 0
8 | Cc1cc(Nc2ccc(F)cc2)nc(SCc2nc3ccccc3[nH]2)n1 | 91.4 | 101 | 4.62 | 19 | 32.7 | -9.36 | -3.55 | 1.25 | 33.8 | < 0 | < 0
9 | OCCC#Cc1nc(-c2ccc(F)cc2)c(-c2ccncc2)n1CCCc1ccccc1 | 107 | 83 | 5.38 | < 0 | 30.5 | 15.3 | 83 | 1.66 | 8.02 | 5.66 | 32.2
10 | CCc1c(OCC2CCC2)c2cc(F)ccc2[nH]c1=O | 78.6 | 52.7 | -2.38 | 14.3 | 2.83 | 26.9 | 36 | 7.14 | < 0 | < 0 | < 0
11 | O=C(c1ccc(F)cc1)N1CCN2C(=O)c3ccccc3C12c1ccccc1 (stereo not given) | 116 | 109 | -0.867 | 13.1 | 10.8 | 37.1 | 83.7 | < 0 | < 0 | < 0 | < 0
12 | O=c1[nH]c(=O)n(Cc2cccc(Oc3ccccc3)c2)cc1Nc1ccccc1 | 116 | 65.4 | 7.38 | < 0 | < 0 | -152 | 47.8 | < 0 | < 0 | < 0 | < 0
13 | N#C/C(=C1/SC[C@H](c2ccc(Cl)cc2Cl)S1)n1ccnc1 | 113 | 118 | 10 | 11.8 | 16.4 | 48.7 | 22.8 | < 0 | < 0 | < 0 | 1.63
14 | O=C(c1cc(O)nc2ccccc12)N1CCN(c2ccccc2)CC1 | 95.9 | 52.7 | -2.09 | < 0 | < 0 | 24.8 | 48.3 | 4.72 | 10.4 | < 0 | < 0
15 | O=C(Nc1ccc(Cl)c(C(F)(F)F)c1)C(CCCl)C(=O)Nc1ccc(Cl)c(C(F)(F)F)c1 | 84 | 93.6 | 5.66 | < 0 | < 0 | 19.9 | 27.7 | < 0 | < 0 | < 0 | < 0
16 | Cc1cc(C2CCCCC2)n(O)c(=O)c1 | 95.2 | 69.7 | 13.4 | < 0 | 58.2 | 9.8 | 77.8 | 36.1 | < 0 | < 0 | < 0
17 | C[Si]1(C)CCN(Cc2cc(-c3ccc(Cl)cc3)n(-c3ccc(Cl)cc3)n2)CC1 | 108 | 71.6 | 5.65 | 28.8 | 68.7 | 57 | 59.2 | 3.88 | 81 | 3.92 | 31.2
18 | O=C1C=C(c2ccccc2)S(=O)(=O)c2ccccc21 | 91.6 | 81.8 | -4.77 | 53.4 | 76 | -2.86 | 54.4 | 13.8 | 83.4 | 16 | 85.4
19 | O=C(NCc1ccccc1Cl)c1cnc2ccccc2n1 | 106 | 124 | 5.29 | < 0 | < 0 | 6.58 | 48.8 | < 0 | < 0 | < 0 | < 0
20 | O=C(N[C@H](Cc1cccc2ccccc12)C(=O)NCCc1c[nH]cn1)C1Cc2ccccc2C1 | 95.1 | 97.8 | 0.483 | 2.53 | 32.6 | 23 | 81.3 | 2.29 | 1.33 | < 0 | 2.07

Row | SMILES | % viability of CHO cells ([1]; 2 µM) [%] | % viability of CHO cells ([1]; 20 µM) [%] | % inhibition of HepG2 viability [2] [%] | % inhibition of gametocyte viability ([3]; 1 µM) [%] | % inhibition of gametocyte viability ([3]; 5 µM) [%] | % inhibition of asexual blood stage proliferation ([4]; 2 µM) [%] | % inhibition of asexual blood stage proliferation ([4]; 20 µM) [%] | % inhibition of gametocyte viability ([5]; 1 µM) [%] | % inhibition of gametocyte viability ([5]; 5 µM) [%] | % inhibition of gametocyte viability ([6]; 1 µM) [%] | % inhibition of gametocyte viability ([6]; 5 µM) [%]
21 | COc1ccc(COc2cc3oc(=O)c4cc(C(C)O)ccc4c3cc2OC)cc1 (stereo not given) | 81.5 | 74.4 | 6.8 | 11 | 11.6 | 35.7 | 80.4 | 6.77 | < 0 | < 0 | < 0
22 | CCOC(=O)N1CCN(c2ccc(Cl)cc2)CC1 | 90.5 | 83.4 | -3.4 | 17.5 | < 0 | 6.16 | 24.1 | < 0 | < 0 | < 0 | 8.21
23 | Cc1ccc(C)c(OCCCCCCN2C[C@H](O)[C@@H](O)[C@H](O)[C@H]2CO)c1 | 111 | 110 | 4.29 | < 0 | < 0 | 8.28 | 41.4 | 1.96 | < 0 | 5.24 | 11
24 | COc1cccc(N2CCN(C3=Nc4c(F)cccc4[C@H](CC(=O)O)N3c3cc(C(F)(F)F)ccc3OC)CC2)c1 | 90.8 | 116 | 5.59 | 11.1 | 1.05 | 22.9 | 84.4 | < 0 | < 0 | < 0 | 6.89
25 | O=C1[C@H](CC[C@H](O)c2ccc(F)cc2)[C@@H](c2ccc(O)cc2)N1c1ccc(F)cc1 | 94.9 | 113 | -3.46 | < 0 | < 0 | 43.1 | 61 | < 0 | < 0 | 2.9 | 4.53
26 | O=C(Nc1[nH]c(=O)ncc1F)c1ccccc1 | 103 | 106 | 1.79 | 1.43 | 5.2 | 2.42 | 1.98 | < 0 | < 0 | < 0 | < 0
27 | O=C(NC1CCCc2c1[nH]c1ccc(Cl)cc21)c1ccccn1 (stereo not given) | 96.3 | 102 | 20.7 | < 0 | 6.95 | 20.6 | 37.5 | < 0 | < 0 | < 0 | < 0
28 | Cc1ccc(N2CCC(CCOc3ccc(S(C)(=O)=O)cc3)CC2)nn1 | 89.6 | 123 | 1.45 | 0.785 | < 0 | 9.69 | 64.6 | 1.5 | < 0 | 0.296 | < 0
29 | COCCn1cnc2c(=O)[nH]c(Nc3ccccc3)nc21 | 103 | 63.9 | 5.25 | < 0 | 0.985 | 28.3 | 62.8 | 7.08 | 5.85 | 14.5 | 5.09
30 | Cc1ccccc1NC(=O)Nc1cccc([N+](=O)[O-])c1 | 121 | 111 | 8.58 | < 0 | 2.93 | 3.72 | 73.7 | 6.45 | < 0 | 3.59 | < 0
31 | CNC(=O)C1O[C@@H](n2cnc3c(NCc4cccc(I)c4)nc(Cl)nc32)[C@H](O)[C@@H]1O (stereo not given in full) | 97.5 | 132 | -10.3 | 12.5 | 24.1 | 33.8 | 63 | < 0 | < 0 | < 0 | < 0
32 | CCc1nc2ccccn2c1C(=O)NCc1ccccc1 | 123 | 58.5 | 6.82 | < 0 | < 0 | 6.85 | 18.2 | < 0 | < 0 | < 0 | 8.65
33 | NCC(=O)Nc1ccc(-n2nc(C(F)(F)F)cc2-c2ccc3c(ccc4ccccc43)c2)cc1 | 124 | 64.1 | 9.92 | 22.9 | 12.6 | 1.4 | 67.6 | 31 | 93.6 | < 0 | < 0
34 | NC1C2CC3CC(C2)CC1C3 (stereo not given) | 78.9 | 70.3 | -1.51 | 21.5 | 18.1 | 76.1 | 43.4 | 6.86 | 5.87 | 9.54 | 9.98
35 | Nc1nnnn1CCOc1c2[nH]c3ccc(Cl)cc3c2cc2c1[nH]c1ccc(Cl)cc12 | 98.6 | 121 | 5.71 | < 0 | < 0 | 11.9 | 95.2 | < 0 | < 0 | < 0 | 31.2
36 | CCCCc1ccc(-c2nc(C)c(C(=O)OC)s2)cc1 | 113 | 102 | 0.116 | 5.41 | 22.1 | 36.8 | 59.2 | < 0 | < 0 | < 0 | < 0
37 | Cc1cccc(C)c1C(=O)Nc1nc(-c2ccccn2)cc2ccccc12 | 104 | 17.3 | 32.4 | 13.5 | 53.2 | 79.3 | 104 | 73.4 | 90.8 | < 0 | 68.3
38 | CC(C)(C)c1cc(C(=O)/C(C#N)=N/Nc2cccc(Cl)c2)no1 | 113 | 97.4 | 44.1 | < 0 | < 0 | -1.08 | 24.2 | < 0 | < 0 | < 0 | < 0
39 | Nc1nc(-c2ccccc2)nc2c1ncn2[C@@H]1O[C@H](COS(=O)(=O)NC(=O)c2ccccc2O)[C@@H](O)[C@H]1O | 102 | 129 | 3.69 | 16.3 | 11 | 19.4 | 71.1 | < 0 | < 0 | < 0 | < 0
40 | CC(C)/N=c1\cc2n(-c3ccc(Cl)cc3)c3ccccc3nc-2cc1Nc1ccc(Cl)cc1 | 96.5 | 98.2 | 18.3 | < 0 | < 0 | 82.2 | 88.9 | < 0 | < 0 | < 0 | 16
